# About 410 targets per protein were measured; listed, in parts, are those with the strongest signals and a random draw of the rest.
# Experiments:
# Test in all cases: glycan array binding signal (z-score within array); higher = stronger binding
# Conditions in all cases: glycan notation: IUPAC condensed, linker removed; mutation: D229G
# [1] = target: Fuc(a1-2)Gal(b1-3)GlcNAc(b1-2)Man(a1-3)[Fuc(a1-2)Gal(b1-3)GlcNAc(b1-2)Man(a1-6)]Man(b1-4)GlcNAc(b1-4)GlcNAc
# Outline: (§1)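 Negative Z-scores can be read as non-binding. The Z-score is calculated within each array and then averaged across arrays of one protein sequence at different concentrations or buffers and across linkers. Arrays, 3228 in all, were curated from the Consortium for Functional Glycomics database and kept only where the protein sequence was available.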
# [2] = target: Fuc(a1-2)Gal(b1-3)GlcNAc(b1-3)GalNAc
# Outline: as §1
# [3] = target: Fuc(a1-2)Gal(b1-3)GlcNAc(b1-3)[Gal(b1-4)GlcNAc(b1-6)]Gal(b1-4)Glc
# Outline: as §1
# Fuc(a1-2)Gal(b1-4)GlcNAc = target: Fuc(a1-2)Gal(b1-4)GlcNAc
# Outline: as §1
# [4] = target: Fuc(a1-2)Gal(b1-4)GlcNAc(b1-3)Gal(b1-4)GlcNAc(b1-3)Gal(b1-4)GlcNAc
# Outline: as §1
# [5] = target: Fuc(a1-2)Gal(b1-4)[Fuc(a1-3)]GlcNAc(b1-3)Gal(b1-4)[Fuc(a1-3)]GlcNAc
# Outline: as §1
# [6] = target: Fuc(a1-2)Gal3S(b1-4)GlcNAc
# Outline: as §1
# Fuc(a1-2)Gal6S(b1-4)Glc = target: Fuc(a1-2)Gal6S(b1-4)Glc
# Outline: as §1
# [7] = target: Fuc(a1-2)[Gal(a1-3)]Gal(b1-3)GlcNAc(b1-2)Man(a1-3)[Fuc(a1-2)[Gal(a1-3)]Gal(b1-3)GlcNAc(b1-2)Man(a1-6)]Man(b1-4)GlcNAc(b1-4)GlcNAc
# Outline: as §1
# [8] = target: Fuc(a1-2)[Gal(a1-3)]Gal(b1-3)GlcNAc(b1-6)GalNAc
# Outline: as §1
# [9] = target: Fuc(a1-2)[Gal(a1-3)]Gal(b1-4)GlcNAc(b1-2)Man(a1-3)[Fuc(a1-2)[Gal(a1-3)]Gal(b1-4)GlcNAc(b1-2)Man(a1-6)]Man(b1-4)GlcNAc(b1-4)GlcNAc
# Outline: as §1
# [10] = target: Fuc(a1-2)[Gal(a1-3)]Gal(b1-4)GlcNAc(b1-6)GalNAc
# Outline: as §1
# [11] = target: Fuc(a1-2)[Gal(a1-3)]Gal(b1-4)[Fuc(a1-3)]GlcNAc(b1-3)GalNAc
# Outline: as §1
# [12] = target: Fuc(a1-2)[GalNAc(a1-3)]Gal(b1-4)GlcNAc(b1-2)Man
# Outline: as §1
# [13] = target: Fuc(a1-2)[GalNAc(a1-3)]Gal(b1-4)GlcNAc(b1-3)[Fuc(a1-2)[GalNAc(a1-3)]Gal(b1-4)GlcNAc(b1-6)]GalNAc
# Outline: as §1
# [14] = target: Fuc(a1-2)[GalNAc(a1-3)]Gal(b1-4)[Fuc(a1-3)]GlcNAc(b1-3)GalNAc
# Outline: as §1
# [15] = target: Fuc(a1-3)[Gal(b1-4)]GlcNAc(b1-3)Gal(b1-4)[Fuc(a1-3)]GlcNAc(b1-3)Gal(b1-4)[Fuc(a1-3)]GlcNAc
# Outline: as §1
# [16] = target: Fuc(a1-3)[Gal3S(b1-4)]GlcNAc6S
# Outline: as §1
# Gal(a1-3)Gal(b1-3)GlcNAc = target: Gal(a1-3)Gal(b1-3)GlcNAc
# Outline: as §1
# [17] = target: Gal(a1-3)Gal(b1-3)GlcNAc(b1-2)Man(a1-3)[Gal(a1-3)Gal(b1-3)GlcNAc(b1-2)Man(a1-6)]Man(b1-4)GlcNAc(b1-4)GlcNAc
# Outline: as §1
# Gal(b1-2)Gal = target: Gal(b1-2)Gal
# Outline: as §1
# Gal(b1-3)Gal = target: Gal(b1-3)Gal
# Outline: as §1
# [18] = target: Gal(b1-3)GlcNAc(b1-3)Gal(b1-4)GlcNAc(b1-3)Gal(b1-4)GlcNAc(b1-2)[Gal(b1-3)GlcNAc(b1-3)Gal(b1-4)GlcNAc(b1-3)Gal(b1-4)GlcNAc(b1-6)]Man(a1-6)[Gal(b1-3)GlcNAc(b1-3)Gal(b1-4)GlcNAc(b1-3)Gal(b1-4)GlcNAc(b1-2)Man(a1-3)]Man(b1-4)GlcNAc(b1-4)[Fuc(a1-6)]GlcNAc
# Outline: as §1
# Gal(b1-3)GlcNAc6S = target: Gal(b1-3)GlcNAc6S
# Outline: as §1
# [19] = target: Gal(b1-3)[Fuc(a1-4)]GlcNAc(b1-2)Man(a1-3)[Gal(b1-3)[Fuc(a1-4)]GlcNAc(b1-2)Man(a1-6)]Man(b1-4)GlcNAc(b1-4)[Fuc(a1-6)]GlcNAc
# Outline: as §1
# [20] = target: Gal(b1-4)GlcNAc(b1-2)[Gal(b1-4)GlcNAc(b1-4)]Man(a1-3)[Gal(b1-4)GlcNAc(b1-2)Man(a1-6)]Man(b1-4)GlcNAc(b1-4)GlcNAc
# Outline: as §1
# [21] = target: Gal(b1-4)GlcNAc(b1-2)[Gal(b1-4)GlcNAc(b1-4)]Man(a1-3)[GlcNAc(b1-4)][Gal(b1-4)GlcNAc(b1-2)Man(a1-6)]Man(b1-4)GlcNAc(b1-4)GlcNAc
# Outline: as §1
# [22] = target: Gal(b1-4)GlcNAc(b1-3)Gal(b1-3)GalNAc
# Outline: as §1
# [23] = target: Gal(b1-4)GlcNAc(b1-3)Gal(b1-4)GlcNAc(b1-2)Man(a1-3)[Gal(b1-4)GlcNAc(b1-3)Gal(b1-4)GlcNAc(b1-2)Man(a1-6)]Man(b1-4)GlcNAc(b1-4)[Fuc(a1-6)]GlcNAc
# Outline: as §1
# [24] = target: Gal(b1-4)GlcNAc(b1-3)Gal(b1-4)GlcNAc(b1-3)Gal(b1-4)GlcNAc(b1-3)Gal(b1-4)GlcNAc(b1-3)Gal(b1-4)GlcNAc(b1-2)[Gal(b1-4)GlcNAc(b1-3)Gal(b1-4)GlcNAc(b1-3)Gal(b1-4)GlcNAc(b1-3)Gal(b1-4)GlcNAc(b1-3)Gal(b1-4)GlcNAc(b1-6)]Man(a1-6)[Gal(b1-4)GlcNAc(b1-3)Gal(b1-4)GlcNAc(b1-3)Gal(b1-4)GlcNAc(b1-3)Gal(b1-4)GlcNAc(b1-3)Gal(b1-4)GlcNAc(b1-2)Man(a1-3)]Man(b1-4)GlcNAc(b1-4)[Fuc(a1-6)]GlcNAc
# Outline: as §1
# [25] = target: Gal(b1-4)GlcNAc(b1-3)Gal(b1-4)GlcNAc(b1-3)[Gal(b1-4)GlcNAc(b1-3)Gal(b1-4)GlcNAc(b1-6)]GalNAc
# Outline: as §1
binder,measurement,setting,value
"Epa1-NP-mutant-D229G (Candida glabrata), Q6VBJ0 (protein) MILNPALFLNKCVCIYTTLILLLLTNGGYATSSNDISLASKDPTTFPLGCSPDITTPKKGLSMELYSYDFRKKGSYPCWDAAYLDPNYPRTGYKSHRLLAKVDGVTGNINFYYHATKGCTPQLGHLPASYNYPKPLTMTNFTMLLYGYFRPKVTGFHTFTISADDLLFVNFGAGNAFDCCRRDSSADHFGNYQAYAIWGSKTAKDELTVHLDAGVYYPIRLFYNNREYGGALSFTFKTESNENTVSDFSEYFFSLDDTEEGCPGLISYDSSCASVKTSKIIGIDYHTETPNENLVPITKTIYHLGIPCTGTTTTPLCGSGFYDPLANKCVTINTSSTSSVTKTTSHTTSKEVSFHSSISSQKTLIPKSIPSPYGPIKSQSIPTEMETSSEISSSEYAFSDVISTPSHSPYTKKHSSLNSSSYTSTVIHSLTSYSISQGIFSTSLSEQNITSKSSTDKFSTATSMSNNITQSSIIISQFSTNNENYTTTSMHTSSDKISTETLNNSISTTTSILFSNSSTILKNNTTIISSDKDTHYHPVNPTIVCSTNKTEIICASITQPSISNSNNHWSSSVLKFNSTTVRSTLPSSAGSNETSINVPFSSSTESNTSTSSTSTSNSKMVRSTLPSSAGSNETSISVPFSSSTESNTSTSSTSTSNSKMVRSTLPSSAGSNETSINVPFSSSTESNTSTSSTSTSNSKTVRSTPFSSAGIIMTSLSQRNNKSASSYASSNSKCYNTADSCRKVHSTPSYLLTSSYTSEGVDYDCSLVSTKLKINDTNCVNNKHTTKSCLKTSVTTTIPTLEIKTARKSSSNTIGLHSYPTSSPNKSISSAPIIGYISSFKTIKTASPSYQTSDLTTITTITSLNNPGSTAVENTHESNDKSRKTSSNDISSKHSVIKETKDAVESSNKSHQTNTLKCSSIIIASSSHNSYESLGGTTLTLTLSKVYSPQNNDTLPFLEISEVNPSRTVLPESSKMMQYLTSTEERNKTARNTIATNIVSISTFHFEGEGNAIRMGYTQLLLMLIGIIVMNIGT",glycan array binding signal (z-score),[1],1.63
same,glycan array binding signal (z-score),[2],0.514
same,glycan array binding signal (z-score),[3],1
same,glycan array binding signal (z-score),Fuc(a1-2)Gal(b1-4)GlcNAc,0.427
same,glycan array binding signal (z-score),[4],-0.455
same,glycan array binding signal (z-score),[5],-1.5
same,glycan array binding signal (z-score),[6],1.12
same,glycan array binding signal (z-score),Fuc(a1-2)Gal6S(b1-4)Glc,-0.521
same,glycan array binding signal (z-score),[7],0.17
same,glycan array binding signal (z-score),[8],0.093
same,glycan array binding signal (z-score),[9],2.01
same,glycan array binding signal (z-score),[10],-0.039
same,glycan array binding signal (z-score),[11],2.93
same,glycan array binding signal (z-score),[12],-0.751
same,glycan array binding signal (z-score),[13],0.092
same,glycan array binding signal (z-score),[14],-0.531
same,glycan array binding signal (z-score),[15],-0.559
same,glycan array binding signal (z-score),[16],2.08
same,glycan array binding signal (z-score),Gal(a1-3)Gal(b1-3)GlcNAc,-0.137
same,glycan array binding signal (z-score),[17],3.6
same,glycan array binding signal (z-score),Gal(b1-2)Gal,-1.18
same,glycan array binding signal (z-score),Gal(b1-3)Gal,-0.801
same,glycan array binding signal (z-score),[18],2.48
same,glycan array binding signal (z-score),Gal(b1-3)GlcNAc6S,1.23
same,glycan array binding signal (z-score),[19],2.15
same,glycan array binding signal (z-score),[20],-1.41
same,glycan array binding signal (z-score),[21],-0.683
same,glycan array binding signal (z-score),[22],0.068
same,glycan array binding signal (z-score),[23],0.671
same,glycan array binding signal (z-score),[24],2.8
same,glycan array binding signal (z-score),[25],2.55

# Reference: the supplement of paper PMC8728848
